Where “and” joins values, the source holds several entries; their conditions need not be identical. Equal entries are not always repeated. This is part of a sample that, as a whole, favours compounds with a hit. Of some 79,000 tested, about 15% had one in any assay. Calls of active or inactive are those of the source. Cut-off read from the data, not from the text of the source: active = growth inhibition above about 70%; inactive = the rest. Where a SMILES comes first, the peptide text is derived from it. The star is where a group is joined. Boc = CC(C)(C)OC(=O)*; Bn = c1ccc(C*)cc1
Key:
[1] = NCI Yeast Anticancer Drug Screen. Data for the rad50 strain (AID 155);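 note: 0% = growth of vehicle-only cultures of the same strain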; conditions: S. cerevisiae rad50 strain growth inhibition; at 50.0 µM; active compounds read high
In short: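 Inhibition values express reduced yeast growth in compound-treated cultures relative to vehicle-treated controls.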

[2] = NCI Yeast Anticancer Drug Screen. Data for the mec2-1 strain (AID 157); conditions: S. cerevisiae mec2-1 strain, at 50.0 µM, active compounds read high
In short: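 Mutant yeast (mec2-1) grown with compound; growth inhibition relative to vehicle control reported.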

[3] = NCI Yeast Anticancer Drug Screen. Data for the sgs1 mgt1 strain (AID 161);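 note: 0% = growth of cultures given vehicle only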; conditions: S. cerevisiae sgs1 mgt1 strain, at 50.0 µM, active compounds read high
In short: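 Compounds are added to genetically altered yeast, and growth is compared with cultures given vehicle alone to give percent inhibition.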

[4] = NCI Yeast Anticancer Drug Screen. Data for the cln2 rad14 strain (AID 165);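 note: 0% = growth equal to vehicle treated cultures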; conditions: S. cerevisiae cln2 rad14 strain, at 50.0 µM, active compounds read high
In short: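 Readout is yeast growth inhibition versus vehicle-treated controls, using a strain with cln2 and rad14 alterations exposed to compound.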

[5] = NCI Yeast Anticancer Drug Screen. Data for the bub3 strain (AID 167); conditions: S. cerevisiae bub3 mutant strain, at 50.0 µM, active compounds read high
In short: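 Steps: expose the mutant yeast strain to compound; grow alongside vehicle-treated cultures; measure growth; express inhibition against the vehicle cultures.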

[6] = NCI Yeast Anticancer Drug Screen. Data for the mlh1 rad18 strain (AID 175); conditions: S. cerevisiae mlh1 rad18 strain growth inhibition; at 50.0 µM; active compounds read high
In short: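 Genetically defined yeast (DNA repair-deficient) exposed to compounds; growth inhibition determined relative to vehicle.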

Measured: growth inhibition

Cc1cc(=O)[nH]c2ccc(Cc3ccccc3)cc12
inactive: [1] -1.2% and 28.1% | [2] 10.4% and 5.75% | [3] -7.75% and 17.6% | [4] -26.2% and 6% | [5] -4.6% and -2.65% | [6] 16.9% and 21.9%

CC(N)(CCO)C(=O)O (stereo unspecified)
inactive: [1] 1.25% and -1.8% | [2] 11.9% and -3% | [3] -5.95% and -19.4% | [4] 1.4% and -18% | [5] -5.5% and 8.75% | [6] 3.95% and 7.2%

OCC1CCCCO1 (stereo unspecified)
inactive: [1] 0.3% and 1.8% | [2] -13.7% and -6.7% | [3] 2.4% and -24.7% | [4] -1.65% and -37.9% | [5] 7.65% and -10.8% | [6] 3% and -8.4%

CCOC(=O)C(N)Cc1ccc(O)cc1 (stereo unspecified)
inactive: [1] 16% and 0.4% | [2] 8.05% and 6.55% | [3] -0.85% and -11.8% | [4] 6.25% and -19.6% | [5] 10.7% and 1.75% | [6] 23.4% and -1.7%

Nc1ccc(C(=O)NCC(=O)O)cc1
inactive: [1] 13.4% and 10.3% | [2] 3.65% and -4.8% | [3] 3.25% and 5.05% | [4] -41.3% and 15.2% | [5] 6.75% and -3.5% | [6] 0.4% and 16.7%

OCCCc1ccncc1
inactive: [1] -6.05% and -8.55% | [2] -4.65% and -4.7% | [3] 2.9% and 4.75% | [4] 8.7% and -7.9% | [5] 3.25% and -0.55% | [6] 12.2% and 7.85%

O=C1OC(c2ccccc2)=N/C1=C\c1ccccc1O
inactive: [1] -4.65% and -9.75% | [2] -13.2% and -16.3% | [3] -0.2% and -1.3% | [4] 2.6% and 7.3% | [5] -1.7% and -13.6% | [6] -21.1% and -0.55%

O=C(O)/C=C/c1cccc(Cl)c1
inactive: [1] 14.2% and -11.2% | [2] 10.2% and -19.9% | [3] 3.25% and -12.2% | [4] -16.1% and 13.5% | [5] -6.7% and -28.2% | [6] 24.8% and 23.6%

CC(=O)Nc1cccc(N)c1
inactive: [1] 8.05% and 12.3% | [2] -12% and 6.65% | [3] 0.35% and -3.95% | [4] 5.4% and -40.4% | [5] 5.1% and 0.7% | [6] 9.6% and -1.3%

CNC(=O)C(CC(C)C)NC(=O)C(C)NC(=O)C(Cc1ccc(OCc2ccccc2)cc1)NC(=O)C(COCc1ccccc1)NC(=O)OC(C)(C)C (stereo unspecified) (Boc-S(Bn)Y(Bn)AL-NHMe; configuration not given here)
inactive: [1] -7.2% and -29.6% | [2] -17.5% and -21.1% | [3] -20.1% and -17% | [4] 17.1% and 6.9% | [5] 25% and -1.35% | [6] 1.1% and -0.25%

C=C1C(=O)OC2C1CCC(C)C1CCC(=O)OC12C (stereo unspecified)
inactive: [1] 50.9% and -7.2% | [2] 58.8% and -1.4% | [3] 43.1% and 17.2% | [4] 35% and 18.6% | [5] 64% and 13.6% | [6] 54.5% and 3.8%

CC(C)c1ccc(C(=O)O)cc1
inactive: [1] 11.3% and 24% | [2] -9.2% and 12.3% | [3] 9.55% and 13.2% | [4] -8.2% and 5.9% | [5] -9% and 5.1% | [6] 20.1% and 22.2%

CCOC(=O)C(=Cc1ccco1)C(=O)OCC
inactive: [1] 38.5% and 10.2% | [2] 37.1% and -24.6% | [3] 7.75% and -0.5% | [4] 23.8% and 8.8% | [5] -4.65% and -9.25% | [6] 19.8% and -19.1%

O=C(O)c1cc([N+](=O)[O-])ccc1Nc1ccccc1
inactive: [1] 10.8% and -9.95% | [2] 0.2% and -12.4% | [3] -7.05% and -3.35% | [4] 31.6% and -28.6% | [5] 18.6% and -3.55% | [6] 18.1% and -6.2%

C1CN(CCN2CCOCC2)CCO1
inactive: [1] 0.9% and 7.9% | [2] 18.1% and 13% | [3] 9.35% and 13.6% | [4] -26.6% and -40.6% | [5] 10.6% and 28.9% | [6] 7.7% and 14%

[Cl][Pr]([Cl])[Cl]
inactive: [1] 21.9% and 19.1% | [2] -7.65% and 5.55% | [3] -3.4% and 33.6% | [4] 1.6% and 19.1% | [5] 7.65% and 22.9% | [6] 1.4% and 42.2%

COC1OC2COC(c3ccccc3)OC2C(OC(C)=O)C1OC(C)=O (stereo unspecified)
inactive: [1] 15.4% and 5.85% | [2] 10.2% and 6.9% | [3] 2.1% and 4.05% | [4] 2.4% and 2.9% | [5] 38.8% and 10% | [6] 19.9% and -14.9%

CN1C/C(=C\c2ccccc2[N+](=O)[O-])C(=O)/C(=C/c2ccccc2[N+](=O)[O-])C1
inactive: [1] -3.7% and -14.4% | [2] 14.9% and 28.8% | [3] 25.6% and -49% | [4] 4.85% and -8.9% | [5] 13.7% and 21.4% | [6] 16.8% and -29.1%

O=C1C(O)=C(Cl)C(=O)C(O)=C1Cl
inactive: [1] 6.7% and 13.6% | [2] 2.3% and -26.3% | [3] -2.15% and 25.3% | [4] -0.2% and 5.3% | [5] 29.9% and -11.3% | [6] -12.9% and -3.2%

CCCCNC(=S)NCCCC
inactive: [1] -6.45% and -1.4% | [2] 9.9% and 8% | [3] -11% and 19.2% | [4] -32% and -17.5% | [5] 1.15% and -4.35% | [6] -2.4% and 17.3%

CC(O)c1nc2c([nH]1)c(=O)n(C)c(=O)n2C (stereo unspecified)
inactive: [1] -4.3% and -3.1% | [2] -6.2% and -8.9% | [3] -5.6% and -2% | [4] -30.3% and -16.9% | [5] 5.7% and -13.9% | [6] 9.15% and -23.2%

From PubChem BioAssay (NCI)
